Screens deposited in PubChem by National Center for Advancing Translational Sciences (NCATS).
Many of the other results were omitted from the sample, so hits are more common in it than they were.
Pf Dd2 inh: Plasmodium falciparum Dd2 growth inhibition | P. falciparum Dd2 growth, SYBR Green, 72 h | Potency, µM (titrated, usually from 28.9 µM), without a hit: top-dose activity, negative = inhibition, usual class: inhibitors | 4.3% of 120,000 active | AID 1347417; active = well fitted inhibition curve with a large enough effect;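 also: plate controls were DMSO vehicle for no effect and reference drug for full effect; nearly all actives have a fitted effect of over 65% in size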
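Infected erythrocytes (Dd2, 0.3% parasitemia, 2.5% hematocrit final) are added to compound in RPMI-1640/Albumax II medium, grown 72 h at 37C in low oxygen, then lysed with saponin/Triton-X containing SYBR Green and read by fluorescence.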
* hit, by the source's call; i = inactive; [ ] = remark or other dose. Potency is read from the fitted curve at half-maximal effect.

SMILES	Pf Dd2 inh
CCOC(=O)c1c(C)sc(-c2c(-c3ccc4c(c3)OCCO4)[nH]c3c2c(=O)n(C)c(=O)n3C)c1O	8.91µM*
CC(=O)NC[C@H]1CCN(Cc2ccc3c(c2)CCO3)C[C@H]1N(C)C	-19.1%
CCOc1ccc(CCNC(=O)c2cn(-c3cccc(OC)c3)c(=O)c3ccccc23)cc1	-22.9%
Cc1ccc(C)c(CN2C(=O)C(=O)c3ccccc32)c1	-23.4%
COc1ccc(C2Cn3nnc(-c4nc(-c5ccc(F)c(F)c5)no4)c3CO2)cc1 (stereo not drawn)	i
COc1ccc(Cl)cc1NC(=O)c1cc(S(=O)(=O)N2CCC(C)CC2)cn1C	28.2%
CN(CCO)c1ccc(C(=O)N2CCC(Oc3cccnc3)CC2)cn1	-28.4%
CCCCN(C)C(=O)c1csc(N2CCN(c3ccccc3)CC2)n1	11.2µM*
CCC(CC)C(=O)NC[C@H]1O[C@@H](CC(=O)N2CCN(c3ccccn3)CC2)[C@H](O)[C@@H]1O	-17.8%[44.1 µM]
Cc1cnc(C(=O)N2CCc3nnc([C@@H]4C[C@@H](O)CN4C)n3CC2)cn1	8.1%
O=C(c1ccccc1F)N1CCCC(CO)(Cc2ccccc2F)C1 (stereo not drawn)	-8.5%
CCCN1CC2(CCN(Cc3cn[nH]c3C(=O)O)CC2)CC1C(=O)O (stereo not drawn)	9.2%
Cc1cc(NC(=O)c2ccc3c(c2)N(Cc2cccc(Cl)c2)C(=O)c2ccccc2S3(=O)=O)ccc1Br	8.91µM*
CC(C)c1nc2c(c(-c3ccc(O)cc3)n1)CN(C(=O)c1ccccc1F)CC2	-7.9%
O=C(c1ccoc1)N1CCC(N2C(=O)C(O)C23CCCCC3)CC1 (stereo not drawn)	2.0%
Cc1ccc(C)c(C(=O)NCc2nnc3cc(-c4nc(C)no4)ccn23)c1	i
CCN1CCN(CC(O)COc2cccc(CNCCCc3scnc3C)c2)CC1 (stereo not drawn)	i
C#CCN(C)C(=O)[C@@H]1CCCN1C1(C(=O)NC)CCCCC1	-2.4%[44.1 µM]
CCN1C(=O)C2(CCN(S(=O)(=O)c3ccc(C)cc3)CC2)c2ccccc21	0.3%
COc1ccc(C(C)=O)cc1CSc1nc(Nc2ccc(F)c(F)c2)c2ccccc2n1	11.2µM*
Cc1[nH]c(=O)[nH]c(=O)c1CC(=O)N[C@@H]1COCC[C@@H]1OCc1ccccc1	20.1%
Cc1ccc(-c2nnc(Nc3ccc(O)cc3)c3ccccc23)cc1S(=O)(=O)N1CCCCC1	10µM*
CN(C)CC1(O)CCCN(Cc2ccc(-c3ccc(Cl)cc3)o2)C1 (stereo not drawn)	-23.2%
c1ccc(CC2=NOC3(CCN(Cc4ccccc4)C3)C2)cc1 (stereo not drawn)	4.47µM*
COCCCNC(=O)CSc1nc2c(sc3ccccc32)c(=O)n1CCCC(=O)NCCOC	-19.8%
SMILES	Pf Dd2 inh
CNC(=O)[C@@H]1CN(Cc2ccc3c(c2)CCO3)C[C@H]1c1nc(COC)no1	23.7%
O=C(NCC1(COc2cnccn2)C[C@@H](O)[C@@H](O)C1)c1ccc(F)cc1 (stereo partly drawn)	i
COc1ccc(OC)c(CN2CCOc3ccc(C(=O)NCc4ccc(C)cc4)cc3C2)c1	-8.9%
O=C(Cn1ccn2nc(-c3ccccc3)c(CO)c2c1=O)N1CCC(Cc2ccccc2)CC1	-16.6%
C1CNCC(c2nc(CCOCC3CCOCC3)no2)C1 (stereo not drawn)	-3.5%
COc1cccc([C@H]2CN(C(=O)c3c(C)nn4c(C)cc(C)nc34)C[C@@H]2N)c1	-13.4%
O=S(=O)(c1ccccc1)N1CCCC(Cc2noc(-c3cnccn3)n2)C1 (stereo not drawn)	i
C=CCNC(=O)CCc1c(C)nn(-c2ccccc2)c1Oc1ccccc1F	-16.9%
CCc1nccn1CCC(=O)N1CC[C@@](O)(C2CCOCC2)[C@H](C)C1	2.3%
N#C/C(=C/c1cn(Cc2ccc(F)cc2)c2ccccc12)C(=O)Nc1cccc(Cl)c1	10µM*
O=C(c1csc(N2CCN(c3ccccc3)CC2)n1)N1CCN(C2CCCCC2)CC1	i
O=C(NCc1ccc(F)cc1)c1nc(-c2ccc(Cl)cc2Cl)c2ccccn12	-14.5%
COc1ccccc1-c1cc(-c2ccccc2)nc2c(C)noc12	i
COCCN1C(=O)[C@H]2CN(Cc3ccc(C)cc3)C[C@H]2C1=O	89.7%
Cc1ccccc1-n1nc(-c2c(C)nc3scc(CC(=O)NC(C)C)n3c2=O)cc1C	-8.9%
CCN(CC)CC[C@H]1CN(C(=O)NC2CCCCC2)CC[C@H]1CC(=O)O	27.6%[44.1 µM]
CC(C)c1ccc(CN2CC[C@@H]3OCC(=O)N(Cc4ccccc4)[C@H]3CC2)cc1	10µM*
O=C(NCc1ccco1)c1ccc2c(c1)N(Cc1ccc(Cl)cc1)C(=O)c1ccccc1S2(=O)=O	i
O=C(N[C@@H]1CCN(C(=O)c2ccc3c(c2)OCO3)C[C@H]1O)c1cnccn1	-6.2%
Cc1c(Cl)cccc1NC(=O)N1CCC(Oc2ncccc2C(=O)N2CCOCC2)C1 (stereo not drawn)	21.0%
O=C(Cc1ccccc1Cl)N1CCC(c2n[nH]c(=O)n2Cc2ccc(F)cc2)CC1	-13.4%
Cc1cccc(CN2CCCCC23Cc2ccccc2CNC3=O)n1 (stereo not drawn)	10µM*
COC(=O)c1c(NC(=O)COc2cc(C)c(Cl)c(C)c2)sc2c1CCCC2	2.8%
COc1ccc2nc(C[C@@H]3C[C@@H](C(C)C)[C@H](CNC(=O)C4CCCCC4)C=C3C)[nH]c2c1	12.6µM*
Cc1nonc1CN(C)C(=O)CC(c1ccccc1)c1cccc(Cl)c1 (stereo not drawn)	-21.3%
SMILES	Pf Dd2 inh
O=C(N[C@H]1CCN2C(=O)c3cc(/C=C/c4ccccc4)ccc3NC(=O)[C@H]12)c1cnccn1	-13.8%[44.1 µM]
CN(C)C(=O)CN1CCCC(CO)(CC2CC2)C1 (stereo not drawn)	-19.8%
COc1ccccc1C(=O)N1CCC2(CC1)NC(=O)N(c1cccc(F)c1)N2	i
CN(C)S(=O)(=O)c1ccc2c(c1)N(CC(=O)N1CCC(C(N)=O)CC1)CCS2	28.4%
c1ccc2ncc(CNC[C@H]3COCc4nc5ccccc5n43)cc2c1	-26.5%[44.1 µM]
CCOC(=O)c1cccc(NC(=O)O[C@@H]2CO[C@H]3[C@@H]2OC[C@@H]3n2nnnc2SC2CCCC2)c1	-21.8%
Cc1ccc(NC(=O)c2ccc3c(c2)N(C)C2CCCCN2C3=O)cc1F (stereo not drawn)	-18.7%
Cc1cc2nc3n(c(=O)c2n1CC(=O)Nc1ccc(Cl)cc1F)CCC3	i
Cc1nc(C2CCN(C(=O)CNC(N)=O)CC2)cc(N2CCOCC2)n1	-6.7%
COc1cccc(CNC(=O)[C@@H]2C[C@@H](O)CN2C2CCN(C(=O)CC3CCCC3)CC2)c1	i
COc1ccc(OC)c(CCNC(=O)c2csc3c2CCCCC3)c1	4.8%
Cc1ccc(C)c(C(=O)N2CCC(C3CCN(C)CC3)C2)c1 (stereo not drawn)	15.2%
O=C(O)COCC(=O)N[C@H]1CO[C@H]2[C@@H]1OC[C@@H]2n1nnnc1Oc1ccc(-n2cncn2)cc1	16.9%
O=C(Cc1c[nH]c2ncc(-c3cccc(OC(F)(F)F)c3)cc12)NCc1cccnc1	3.98µM*
CCOc1ccc(C(=O)c2cn(Cc3cccc(OC)c3)c3cc4c(cc3c2=O)OCO4)cc1	-27.1%
CCC1CCCCN1CCCNC(=O)c1ccc2c(c1)N(Cc1ccc(Cl)cc1)C(=O)c1ccccc1S2(=O)=O (stereo not drawn)	3.98µM*
